# Measured values as given in PubChem BioAssay (NCATS).
# Results filed as inconclusive are left out. Calls of active or inactive are those of the source. Unless noted, calls come from the whole dose curve.
# Assays:
# [1] = target: Estrogen receptor (Homo sapiens) (UniProt P03372); assay: qHTS assay for small molecule antagonists of estrogen receptor alpha signaling (AID 588513; active = well fitted curve in the direction sought with a large enough effect in the signal ratio, with a control signal flat, not every such curve was filed as active; the % refers to the signal ratio; note: % is set by controls: 0 for no effect and ±100 for the full control effect)
# Chain of Estrogen receptor (Homo sapiens) (P03372 whole entry, looked up): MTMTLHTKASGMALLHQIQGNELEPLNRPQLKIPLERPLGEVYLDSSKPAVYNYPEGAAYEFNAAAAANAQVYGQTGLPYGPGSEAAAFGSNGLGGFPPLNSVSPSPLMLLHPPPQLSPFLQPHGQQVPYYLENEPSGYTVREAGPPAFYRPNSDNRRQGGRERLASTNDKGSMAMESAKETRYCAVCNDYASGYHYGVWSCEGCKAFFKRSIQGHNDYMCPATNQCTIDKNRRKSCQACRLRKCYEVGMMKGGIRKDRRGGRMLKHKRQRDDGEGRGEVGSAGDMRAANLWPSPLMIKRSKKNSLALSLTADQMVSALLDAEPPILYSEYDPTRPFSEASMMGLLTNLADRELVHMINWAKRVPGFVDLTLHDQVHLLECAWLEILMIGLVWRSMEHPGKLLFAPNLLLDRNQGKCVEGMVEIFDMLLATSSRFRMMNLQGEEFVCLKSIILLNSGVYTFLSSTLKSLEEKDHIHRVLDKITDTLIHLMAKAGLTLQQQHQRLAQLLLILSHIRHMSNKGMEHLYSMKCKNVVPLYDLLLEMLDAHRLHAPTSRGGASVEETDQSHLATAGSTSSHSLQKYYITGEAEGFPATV
# How it was run: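 Antagonist-mode qHTS in ER-alpha-UAS-bla HEK 293 cells: compound titration, 0.5nM estradiol for 18 h, CCF4 fluorescence, Hill-derived IC50.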
# [2] = target: Estrogen receptor (Homo sapiens) (UniProt P03372); assay: qHTS assay for small molecule agonists of estrogen receptor alpha signaling (AID 588514);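 note: 0% = vehicle only and 100% = reference agonist; nearly all actives have a fitted effect of over 70% in size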
# How it was run: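 Read-out: CCF4 fluorescence from a beta-lactamase reporter in ER-alpha-UAS-bla HEK 293 cells after 18 hrs of compound exposure at 37 C. Normalized to 20 nM 17-beta-estradiol (100%) and DMSO (0%).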
# [3] = qHTS assay for small molecule antagonists of peroxisome proliferator-activated receptor delta signaling (AID 588535); conditions: HEK293T PPARd-UAS-bla, beta-lactamase FRET ratio, 18 h; 460 nm channel;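 note: cells co-treated with a PPAR-delta agonist as stimulator during compound exposure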
# How it was run: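 Beta-lactamase reporter read-out (405 nm excitation, 460/530 nm emission) after CCF4 loading for 2 hrs at RT. HEK293T PPAR-delta-UAS-bla cells, 2% charcoal/dextran FBS, compounds for 18 hrs at 37 C. Hill fit gave IC50 and efficacy.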
# [4] = target: Vitamin D3 receptor (Homo sapiens) (UniProt P11473); assay: qHTS assay for small molecule antagonists of vitamin D receptor signaling (AID 588541);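 note: receptor activated by calcitriol during compound treatment; series mostly up to about 77 µM; % is set by controls: 0 for no effect and ±100 for the full control effect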
# Chain of Vitamin D3 receptor (Homo sapiens) (P11473 whole entry, looked up): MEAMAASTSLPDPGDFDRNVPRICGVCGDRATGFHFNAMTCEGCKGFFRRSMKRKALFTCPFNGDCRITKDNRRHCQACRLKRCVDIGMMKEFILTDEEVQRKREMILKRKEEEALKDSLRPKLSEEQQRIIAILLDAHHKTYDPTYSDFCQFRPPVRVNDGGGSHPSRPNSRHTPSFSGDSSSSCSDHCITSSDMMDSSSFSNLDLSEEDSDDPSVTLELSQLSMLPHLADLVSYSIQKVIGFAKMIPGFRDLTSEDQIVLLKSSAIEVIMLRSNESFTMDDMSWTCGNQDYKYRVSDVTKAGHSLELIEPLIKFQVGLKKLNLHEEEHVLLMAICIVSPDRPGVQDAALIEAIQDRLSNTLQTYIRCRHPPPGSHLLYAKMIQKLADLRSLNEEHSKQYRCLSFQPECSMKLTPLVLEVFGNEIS
# How it was run: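 VDR-UAS-bla HEK293T cells in 2% charcoal-stripped FBS were stimulated with 1-alpha,25-dihydroxyvitamin D3 (3 nM final) plus compound for 16 h at 37 C. The beta-lactamase CCF4 readout was normalized to 50 nM agonist and DMSO, and Hill fits gave IC50.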
# [5] = target: Vitamin D3 receptor (Homo sapiens) (UniProt P11473); assay: qHTS assay for small molecule agonists of vitamin D receptor signaling (AID 588543);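 note: 0% = DMSO basal and 100% = reference agonist control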
# How it was run: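 Measured: β-lactamase reporter activity (CCF4, 405 nm excitation, 460/530 nm emission) in HEK293T VDR-UAS-bla cells after 16 h compound exposure at 37 °C. Normalization against 50 nM 1α,25-dihydroxyvitamin D3 and DMSO; Hill-fit EC50.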
# [6] = qHTS assay for small molecule agonists of retinoid X receptor alpha signaling (AID 588544); conditions: HEK293T RXRa-UAS-bla, beta-lactamase reporter, 18 h; 530 nm emission; note: potency is the fitted concentration of half-maximal effect;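 for activation: 0% = DMSO basal wells and 100% = reference agonist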
# [7] = target: Retinoic acid receptor RXR-alpha (Homo sapiens) (UniProt P19793); assay: as above
# Chain of Retinoic acid receptor RXR-alpha (Homo sapiens) (P19793 whole entry, looked up): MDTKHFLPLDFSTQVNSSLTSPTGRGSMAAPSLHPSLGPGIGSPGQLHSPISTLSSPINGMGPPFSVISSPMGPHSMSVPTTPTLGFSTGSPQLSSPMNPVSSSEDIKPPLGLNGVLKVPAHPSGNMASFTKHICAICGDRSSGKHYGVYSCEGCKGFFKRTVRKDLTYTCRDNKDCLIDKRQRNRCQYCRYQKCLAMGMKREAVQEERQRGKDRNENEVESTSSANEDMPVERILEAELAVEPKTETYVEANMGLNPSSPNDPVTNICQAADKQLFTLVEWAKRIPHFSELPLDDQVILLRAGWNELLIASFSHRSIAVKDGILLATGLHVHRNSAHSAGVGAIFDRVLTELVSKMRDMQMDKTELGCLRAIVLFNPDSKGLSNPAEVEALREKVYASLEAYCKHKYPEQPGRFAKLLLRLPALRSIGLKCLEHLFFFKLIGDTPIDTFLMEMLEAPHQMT
# [8] = target: Thyroid hormone receptor beta (Homo sapiens) (UniProt P10828); assay: qHTS assay for small molecule agonists of thyroid hormone receptor beta signaling (AID 588545)
# Chain of Thyroid hormone receptor beta (Homo sapiens) (P10828 whole entry, looked up): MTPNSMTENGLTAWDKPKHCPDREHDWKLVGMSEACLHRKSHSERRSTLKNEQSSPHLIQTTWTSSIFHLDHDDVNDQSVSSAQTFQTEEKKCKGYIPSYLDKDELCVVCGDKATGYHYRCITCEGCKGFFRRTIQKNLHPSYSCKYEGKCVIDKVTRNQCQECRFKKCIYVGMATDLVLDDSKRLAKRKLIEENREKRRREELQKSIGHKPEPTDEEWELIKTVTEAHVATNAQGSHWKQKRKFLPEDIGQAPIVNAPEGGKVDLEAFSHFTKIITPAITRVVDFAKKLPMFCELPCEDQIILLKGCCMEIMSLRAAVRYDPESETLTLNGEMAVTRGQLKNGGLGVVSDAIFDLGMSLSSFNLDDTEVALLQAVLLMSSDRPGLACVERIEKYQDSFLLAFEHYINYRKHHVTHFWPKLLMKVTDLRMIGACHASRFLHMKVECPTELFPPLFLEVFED
# How it was run: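 Cells (2500/well) were seeded, incubated 4 hrs at 37 C, dosed with a compound series, incubated 18 hrs, loaded with CCF4 dye for 2 hrs at RT, then read for fluorescence. Data were scaled between DMSO (0%) and 10 nM T3 (100%).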
# [9] = qHTS assay for small molecule antagonists of retinoid X receptor alpha signaling (AID 588546; active = well fitted inhibition curve with a large enough effect in the signal ratio, with a control signal flat, not every such curve was filed as active; the % refers to the signal ratio;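 note: cells stimulated with 9-cis-retinoic acid as agonist; % is set by controls: 0 for no effect and ±100 for the full control effect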); conditions: HEK293T RXRa-UAS-bla, beta-lactamase ratio, antagonist mode; measured here: W530 green channel, cytotoxicity proxy
# How it was run: (§1)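 Beta-lactamase reporter inhibition, read as CCF4 fluorescence ratio (ex 405, em 460/530 nm) after 2 h at RT. HEK293T UAS-bla cells, 2500/well, were stimulated with 9-cis-RA at 500 or 100 nM final alongside test compound for 18 h at 37 C.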
# [10] = target: Retinoic acid receptor RXR-alpha (Homo sapiens) (UniProt P19793); assay: as above; conditions: HEK293T RXRa-UAS-bla, beta-lactamase ratio, antagonist mode
# How it was run: as §1
# [11] = qHTS assay for small molecule activators of the nuclear factor-kappa B (NF-kB) signaling pathway (AID 651749; active = well fitted activation curve with a large enough effect in the signal ratio; the % refers to the signal ratio; note: series mostly up to about 77 µM; % of control where 0% means no effect); conditions: NF-kB-bla ME-180 cells, beta-lactamase FRET ratio, 16 h; activation: stronger effect = higher value
# How it was run: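 NF-kB-bla ME-180 cells, 2,000/well; 23 nL compound or DMSO pinned; 16 hr, 37C/5% CO2; beta-lactamase FRET read-out.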
# [12] = qHTS assay for environmental chemicals that activate the Aryl hydrocarbon Receptor (AhR) signaling pathway (AID 651777; active = well fitted curve in the direction sought with a large enough effect; an effect the other way counts as inactive or inconclusive; note: % of control where 0% means no effect; nearly all actives have a fitted effect of over 15% in size); conditions: 1A2-DRE human hepatoma cells, luciferase, 24 h; activation: stronger effect = higher value
# How it was run: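 Following a 24 hr incubation with test chemicals at 37 C and 5% CO2, 1A2-DRE human hepatoma cells received One-Glo reagent; after 30 min at room temperature, luciferase output reflected CYP1A2 induction via AhR.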
# [13] = target: Peroxisome proliferator-activated receptor alpha (Homo sapiens) (UniProt Q07869); assay: qHTS assay for small molecule agonists of the peroxisome proliferator-activated receptor alpha (PPARalpha) signaling pathway (AID 651778; active = well fitted curve in the direction sought with a large enough effect; an effect the other way counts as inactive or inconclusive; note: % of control where 0% means no effect); conditions: PathHunter PPARalpha complementation, chemiluminescence, 6 h; max response: stronger effect = higher value
# Chain of Peroxisome proliferator-activated receptor alpha (Homo sapiens) (Q07869 whole entry, looked up, the tested form may be a part): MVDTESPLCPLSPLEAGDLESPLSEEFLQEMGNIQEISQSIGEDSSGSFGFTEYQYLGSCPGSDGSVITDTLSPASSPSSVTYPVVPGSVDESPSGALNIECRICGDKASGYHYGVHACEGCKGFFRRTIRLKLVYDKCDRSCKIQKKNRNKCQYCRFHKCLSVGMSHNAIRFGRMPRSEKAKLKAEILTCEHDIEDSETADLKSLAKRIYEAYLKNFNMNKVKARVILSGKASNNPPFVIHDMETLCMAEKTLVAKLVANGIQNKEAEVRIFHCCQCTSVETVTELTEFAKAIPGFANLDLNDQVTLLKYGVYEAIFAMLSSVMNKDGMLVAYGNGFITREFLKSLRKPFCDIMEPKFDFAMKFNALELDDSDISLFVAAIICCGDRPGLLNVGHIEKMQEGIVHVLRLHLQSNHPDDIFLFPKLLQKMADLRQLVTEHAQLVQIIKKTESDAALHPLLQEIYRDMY
# How it was run: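 Enzyme-fragment complementation assay in which ligand-bound PPARalpha translocates and forms an active enzyme that generates chemiluminescence. Cells were plated overnight, exposed to compound for 6 hr at 37 C, and then given detection reagent for 60 min at room temperature.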
# [14] = qHTS assay for small molecule agonists of the antioxidant response element (ARE) signaling pathway measured by Nrf2-dependant transcriptional activity (AID 720636; active = well fitted curve in the direction sought with a large enough effect in the repeat runs; an effect the other way counts as inactive or inconclusive;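 note: HepG2 cells with an ARE-driven luciferase reporter; % of control where 0% means no effect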)
# How it was run: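 ONE-Glo luminescence, read 30 min after reagent addition at room temperature, reflected ARE reporter activity in HepG2 cells that had been incubated with compound for 16 hr at 37 C in 1% dialyzed FBS.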
# [15] = qHTS assay for small molecule agonists of the antioxidant response element (ARE) signaling pathway measured by Nrf2-dependant transcriptional activity - cell viability counter screen (AID 720653; active = well fitted curve in the direction sought with a large enough effect in the repeat runs; an effect the other way counts as inactive or inconclusive; note: % is set by controls: 0 for no effect and ±100 for the full control effect); conditions: ARE-bla HepG2 viability, CellTiter-Glo ATP luminescence, 16 h; max response: stronger effect = lower value
# How it was run: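 ARE-bla HepG2 cells treated with compounds for 16 h at 37C; this counter screen measures viability as intracellular ATP by CellTiter-Glo luminescence after 30 min at room temperature.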
# [16] = qHTS assay for cell viability of HEK293 cells (AID 743288; active = well fitted curve in the direction sought with a large enough effect; an effect the other way counts as inactive or inconclusive; note: % is set by controls: 0 for no effect and ±100 for the full control effect; nearly all actives have a fitted effect of over 50% in size); conditions: ATP luminescence (CellTiter-Glo), 18 h; max response: stronger effect = lower value
# How it was run: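 HEK293, 18 h, 37 C, ATP luminescence. Cells at 2,000/well were allowed at least 5 h to settle before dosing; CellTiter-Glo developed 30 min at RT.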
# [17] = qHTS assay for cell viability of the p53RE-bla HCT-116 cell line (AID 743292; active = well fitted curve in the direction sought with a large enough effect; an effect the other way counts as inactive or inconclusive; note: % is set by controls: 0 for no effect and ±100 for the full control effect; nearly all actives have a fitted effect of over 55% in size)
# How it was run: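 After plating at 4,000 cells per well and a 5 h rest at 37 C, HCT-116 cells carrying p53RE-bla received test chemicals in DMSO. Sixteen hours later at 37 C, CellTiter-Glo was added and luminescence recorded following 30 min at room temperature.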
# [18] = target: Nuclear receptor subfamily 1 group I member 2 (Rattus norvegicus) (UniProt Q9R1A7); assay: qHTS assay for small molecule activators of the rat pregnane X receptor (rPXR) signaling pathway (AID 651751; call rule not given here; note: 0% is about no effect); conditions: rPXR reporter cells, luciferase (One-Glo), 24 h
# Chain of Nuclear receptor subfamily 1 group I member 2 (Rattus norvegicus) (Q9R1A7 whole entry, looked up): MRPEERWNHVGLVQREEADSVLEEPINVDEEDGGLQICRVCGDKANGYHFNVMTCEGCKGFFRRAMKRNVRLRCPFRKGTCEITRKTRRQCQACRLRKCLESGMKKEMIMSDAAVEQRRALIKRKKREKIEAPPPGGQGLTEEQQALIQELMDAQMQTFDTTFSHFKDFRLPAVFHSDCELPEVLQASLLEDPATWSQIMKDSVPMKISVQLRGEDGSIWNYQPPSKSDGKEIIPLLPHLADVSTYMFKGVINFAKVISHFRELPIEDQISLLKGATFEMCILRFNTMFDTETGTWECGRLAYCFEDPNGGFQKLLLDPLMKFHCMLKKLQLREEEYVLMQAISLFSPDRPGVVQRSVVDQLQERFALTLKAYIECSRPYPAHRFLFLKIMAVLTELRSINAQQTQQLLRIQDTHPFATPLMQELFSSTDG
# [19] = qHTS assay for small molecule activators of the human pregnane X receptor (PXR) signaling pathway (AID 720659; call rule not given here; note: 0% is about no effect)
# [20] = target: Thyroid hormone receptor beta (Homo sapiens) (UniProt P10828); assay: qHTS assay for small molecule antagonists of thyroid hormone receptor beta signaling (AID 588547; active = well fitted inhibition curve with a large enough effect in the signal ratio, with a control signal flat, not every such curve was filed as active; the % refers to the signal ratio); conditions: TR-UAS-bla HEK293, beta-lactamase ratio, antagonist mode, 18 h
# How it was run: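 TR-UAS-bla GripTite HEK293 cells in 2% charcoal/dextran FBS medium; compounds 0.59 nM to 92 uM with T3 at 0.4nM final, 18 h at 37 C. Beta-lactamase read by CCF4 fluorescence (460/530 nm); Hill fits gave IC50 and efficacy.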
SMILES,Potency [1],Potency [2],max response [3],Potency [4],outcome [5],max response [6],Potency [7],Potency [8],max response [9],max response [10],activation [11],activation [12],max response [13],Potency [14],max response [15],max response [16],Potency [17],max response [18],outcome [19],activity change % (negative = inhibition) [20]
C[Si](Cl)(Cl)c1ccccc1,inactive,inactive,44.2%,inactive,inactive,-17.5%,inactive,inactive,-2.11%,-4.88% (inactive),0.494% (inactive),0.0847% (inactive),-2.64% (inactive),inactive,-14.9% (inactive),-2.42% (inactive),inactive,-3.28% (inactive),inactive,
COC(=O)c1ccccc1S(=O)(=O)NC(=O)Nc1nc(OC(F)F)cc(OC(F)F)n1,inactive,inactive,-18.5%,inactive,inactive,-18.6%,inactive,inactive,-7.16%,-2.35% (inactive),-2.94% (inactive),-0.662% (inactive),-0.141% (inactive),inactive,4.57% (inactive),0.401% (inactive),inactive,1.81% (inactive),inactive,
CCCCCCCCCCCCCCCCCCN,inactive,inactive,13.6%,inactive,inactive,-24%,15.8 µM (active),inactive,-8.83%,4.01% (inactive),0.495% (inactive),0.284% (inactive),0.121% (inactive),,-7.69% (inactive),4.92% (inactive),inactive,-2.88% (inactive),inactive,13% (inactive)
C[Si](Cl)(Cl)[Si](C)(Cl)Cl,inactive,inactive,-5.47%,inactive,inactive,-10.2%,inactive,inactive,-10.7%,-4.71% (inactive),-1.71% (inactive),,-2.05% (inactive),inactive,-3.61% (inactive),-7.2% (inactive),inactive,6.3% (inactive),inactive,3.73% (inactive)
C=Cc1ccc(P(c2ccccc2)c2ccccc2)cc1,inactive,inactive,16.9%,inactive,inactive,-3.97%,inactive,inactive,-0.204%,3.02% (inactive),0.802% (inactive),,-0.0796% (inactive),inactive,,-7.87% (inactive),inactive,0.774% (inactive),inactive,9.12% (inactive)
Nc1cc(Cl)nc(C(=O)O)c1Cl,inactive,inactive,-21.2%,inactive,inactive,,,inactive,-11.4%,-3.66% (inactive),0.121% (inactive),1.56% (inactive),,,-4.32% (inactive),1.25% (inactive),inactive,2.09% (inactive),inactive,12% (inactive)
CCCCCCCCCCCCCCN,inactive,inactive,-7.23%,inactive,inactive,-19.1%,inactive,inactive,-5.44%,-5.01% (inactive),-1.74% (inactive),-0.123% (inactive),-1.81% (inactive),inactive,4.41% (inactive),-3.28% (inactive),inactive,1.71% (inactive),inactive,
CC(Cl)(Cl)C(=O)OCCOc1cc(Cl)c(Cl)cc1Cl,inactive,inactive,-5.22%,inactive,inactive,-6.02%,inactive,,-16.7%,0.808% (inactive),-1.51% (inactive),1.95% (inactive),6.22% (inactive),,2.91% (inactive),-9.39% (inactive),inactive,-0.3% (inactive),,
CNc1nc(=O)n(C2CCCCC2)c(=O)n1C,inactive,inactive,8.32%,inactive,inactive,-10.1%,inactive,inactive,-10.4%,4.07% (inactive),-1.72% (inactive),2.39% (inactive),-0.955% (inactive),inactive,3.71% (inactive),-6.85% (inactive),inactive,-0.0446% (inactive),inactive,
O=C(O)c1ccc2c(c1)C(=O)OC2=O,inactive,inactive,,inactive,inactive,-9.87%,inactive,inactive,-2.35%,-0.339% (inactive),0.891% (inactive),1.29% (inactive),-0.399% (inactive),inactive,-5.37% (inactive),-7.11% (inactive),inactive,0.711% (inactive),,1.57% (inactive)
O=C(c1ccc(Cl)cc1)c1ccc(Cl)cc1,inactive,inactive,24.6%,inactive,inactive,6.29%,inactive,inactive,-11.4%,7.91% (inactive),1.57% (inactive),-0.153% (inactive),-1.26% (inactive),inactive,,-7.2% (inactive),inactive,0.85% (inactive),inactive,
